High-throughput results as filed in PubChem BioAssay.
An excerpt weighted towards active compounds, which were near 1.5% of everything screened.
Mac1 fbg enh = enhancers of CD11b/CD18 adhesion to fibrinogen, primary screen, K562 cells, luminescence; Integrin beta-2 (Homo sapiens) + Integrin alpha-M (Homo sapiens), P05107+P11215; ATPlite luminescence; activation, % at 10 µM; 93,000 compounds, 0.07% hits;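 active means 10 µM primary screen giving 50% or more activity, confirmed by 40% or more on retest at that dose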
S1P2 ag = S1P2 receptor agonists, primary screen, cell-based | Sphingosine 1-phosphate receptor 2 (Homo sapiens), O95136 | S1P2-expressing cell line, agonist reporter read-out | activation, % at 4.5 µM | 97,000 compounds, 0.46% hits | AID 729, 2007; in the data active means activation above about 16%;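 further: 0% = vehicle low control and 100% = maximal reference agonist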
CD11b adhes inh = inhibitors of CD11b/CD18 adhesion to fibrinogen, primary screen, K562 cells, luminescence; ATPlite luminescence; Mn2+ added to activate the integrin; Integrin beta-2 (Homo sapiens) + Integrin alpha-M (Homo sapiens), P05107+P11215; inhibition, % at 10 µM; 93,000 compounds, 0.54% hits;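 active means primary inhibition of 50% or more at 10 µM, then 40% or more on retest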
GALR2 blocker = GALR2 antagonists in receptor-expressing cells, primary screen; Galanin receptor type 2 (Homo sapiens), O43603; antagonist mode; inhibition, % at 4 µM; 140,000 compounds, 0.39% hits; AID 828, 2007; in the data active means inhibition above about 27%;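 further: cells stimulated with galanin 1-16 at roughly its EC80; 0% = agonist challenge control and 100% = basal control without agonist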
Target sequence (O43603 whole entry, looked up): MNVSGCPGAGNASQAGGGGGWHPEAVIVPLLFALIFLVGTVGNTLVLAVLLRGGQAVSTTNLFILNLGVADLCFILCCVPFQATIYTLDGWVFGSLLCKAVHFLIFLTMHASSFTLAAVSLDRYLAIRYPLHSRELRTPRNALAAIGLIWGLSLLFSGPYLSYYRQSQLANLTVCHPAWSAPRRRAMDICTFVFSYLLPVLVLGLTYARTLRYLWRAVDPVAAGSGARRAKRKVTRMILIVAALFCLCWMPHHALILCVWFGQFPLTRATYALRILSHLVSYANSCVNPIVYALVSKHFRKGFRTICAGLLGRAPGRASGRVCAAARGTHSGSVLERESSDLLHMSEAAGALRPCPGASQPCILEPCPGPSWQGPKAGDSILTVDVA
GALR2 ag = GALR2 receptor agonists, primary screen, cell-based. Galanin receptor type 2 (Homo sapiens), O43603. GALR2-expressing cells, agonist activation read-out. activation, % (test concentration not listed). 140,000 compounds, 0.48% hits; in the data active means activation above about 5%, passing the limit was not always enough;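 further: 0% = vehicle buffer wells and 100% = reference agonist at full effect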
S1P2 blocker = human S1P2 receptor antagonists, primary screen, cell-based | Sphingosine 1-phosphate receptor 2 (Homo sapiens), O95136 | cell-based S1P2 antagonist assay, inhibition at 5 uM | inhibition, % at 5 µM | 97,000 compounds, 0.21% hits; in the data active means inhibition above about 45%;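 further: CRE beta-lactamase reporter cells expressing human S1P2 stimulated with S1P; 0% = agonist at EC80 alone and 100% = agonist plus reference antagonist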
* marks the source's active call; other numbers are inactive results; / = no result given.

SMILES	Mac1 fbg enh	S1P2 ag	CD11b adhes inh	GALR2 blocker	GALR2 ag	S1P2 blocker
CCOc1ccc(/C=N/N2C(=O)C(CC(=O)Nc3ccc(F)cc3F)SC2=NC)cc1OC (stereo unspecified)	/	/	/	6	6.0*	/
COc1ccc(OC)c(C(=O)CSc2nc3cccnc3n2C)c1	3	32*	-8	8	-3	-15
O=C1NCCCC1C(=O)Nc1ccccc1C(F)(F)F (stereo unspecified)	6	-3	-10	7	-2	8
CC1CCC(C(C)C)C(OC(=O)Cn2c(-c3ccc(F)cc3)[n+](C)c3ccccc32)C1 (stereo unspecified)	-4	/	64*	-3	0	/
Cc1ccc(C)c(OCCn2cc(/C=C(\C#N)C(=O)NCc3ccco3)c3ccccc32)c1	/	/	/	-5	0	/
CC(C)c1ccccc1NC1=CC(=O)CC(C)(C)C1	/	/	/	-7	0	/
CCc1c(C)nc(SC(C(=O)O)c2ccccc2)c(C#N)c1C (stereo unspecified)	/	/	/	8	-1	/
COc1cccc(N2C(=O)C(Cc3c[nH]c4ccccc34)NC2=S)c1 (stereo unspecified)	/	/	/	5	-1	/
O=C(O)CCN1C(=O)/C(=C/c2ccc(-c3nc4ccccc4s3)o2)SC1=S	86	-3	64*	-4	0	18
N#Cc1c(N)nc2c(c1-c1ccc3c(c1)OCO3)CCc1ccccc1-2	/	/	/	-10	4.9*	/
O=C(Cc1coc2ccc3ccccc3c12)N1CCCC1	-5	25*	10	1	0	-29
O=C(CSc1nc2ccccc2o1)Nc1nc2ccccc2s1	83*	-4	9	13	-3	16
O=C(Nc1ccccc1)N(Cc1ccc2c(c1)OCO2)Cc1nc2ccccc2c(=O)[nH]1	1	21*	-5	-1	-1	-9
Cn1cccc1CC(=O)N/N=C/C=C/c1ccco1	/	/	/	3	-1	/
O=C(/C=C/c1ccccc1[N+](=O)[O-])NCc1cccnc1	-3	/	-4	-17	1	/
O=C(NC1(C(F)(F)F)NC(=O)N(c2ccc(F)cc2)C1=O)c1cccs1 (stereo unspecified)	/	/	/	8	0	/
C=CC(=O)NCCCc1cc(C(C)(C)C)c(O)c(C(C)(C)C)c1	1	/	-9	-3	-1	/
C/C(=N\O)C(=O)NCCN(C)C	/	/	/	5	0	/
O=C(Cn1cnc2c(nnn2Cc2ccc(F)cc2)c1=O)NCc1ccco1	/	33*	/	6	-1	-15
CC(Oc1ccc(Cl)cc1Cl)C(=O)Nc1ccncc1 (stereo unspecified)	-4	-7	57*	4	-2	10
Cc1cccn2c(=O)c3cc(C(=O)NCCN4CCOCC4)c(=N)n(CCc4ccccc4)c3nc12	-2	39*	-6	-29	7.9*	-32
COCCn1c(C)cc(/C=C2/NC(=O)N(c3ccc(Cl)cc3)C2=O)c1C	/	/	/	-8	7.1*	/
CCc1ccccc1NC(=O)CSc1nc2n[nH]c(C)c2c(=N)n1-c1ccc(OC)cc1	/	/	/	16	-1	/
COc1cc(/C=C/C(=O)NC(C)C)ccc1OCc1ccccc1	/	/	/	4	7.5*	/
COc1ccc(NS(=O)(=O)c2ccc3nc(COc4ccc(Cl)c(C)c4)[nH]c3c2)cc1	0	/	27	5	0	/
SMILES	Mac1 fbg enh	S1P2 ag	CD11b adhes inh	GALR2 blocker	GALR2 ag	S1P2 blocker
CCCSc1nsc(NC(=O)C(c2ccccc2)c2ccccc2)n1	-7	-6	98*	-14	2	-17
O=C(CSc1cnc2ccccc2n1)c1ccc(F)cc1	/	/	/	22	-1	/
CC(=O)c1ccc(NC(=O)c2ccc(CSc3ccccc3)o2)cc1	/	/	/	-3	-1	/
COc1ccc(C(C)=O)cc1CSc1nc2ccccc2c(=O)n1-c1ccccc1	3	/	15	-13	5.0*	/
O=C(N/N=C/c1cccnc1)c1ccc2c(c1)OCCO2	/	/	/	2	-2	/
CC(C)C[C@@H]1NC(=O)[C@H](Cc2ccc(O)cc2)NC(=O)[C@H](CCC(N)=O)NC(=O)c2cc([N+](=O)[O-])cc(I)c2NCC[C@@H](C(N)=O)NC1=O	/	/	/	-6	-2	/
O=C1OC(/C=C/c2ccc(Cl)cc2Cl)=NC/1=C\c1cccs1	/	/	/	4	-1	/
N#Cc1cc2c(=O)n3ccccc3nc2n(CCN2CCOCC2)c1=O	-2	/	-4	/	/	/
Nc1c(C(=O)NCC2CCCO2)sc2nc3c(c(-c4ccco4)c12)CC/C3=C\c1ccco1 (stereo unspecified)	/	/	/	-12	1	/
C/C(=N\NC(=O)c1ccc(Br)cc1)C1C(=O)c2ccccc2C1=O	-7	-1	97*	-3	-2	-2
CCC(C)NC(=O)C1CCN(c2nc(OC)nc(OC)n2)CC1 (stereo unspecified)	/	22*	/	-3	-2	-4
CCCCNC(=O)c1cc2c(=O)n3cccc(C)c3nc2n(Cc2ccccc2)c1=N	-10	/	1	4	7.7*	/
CC1CCC(C(C)C)C(OC(=O)Cn2c(-c3ccccc3)[n+](C)c3ccccc32)C1 (stereo unspecified)	-7	/	99*	14	-1	/
O=C1CC(c2ccc(Cl)cc2)SC(N(c2ccccc2)c2ccccc2)=N1 (stereo unspecified)	/	/	/	-2	-1	/
COC(=O)c1nn(-c2ccccc2)ccc1=O	1	-4	-41	4	0	-10
Fc1ccccc1N1CC(c2ccccc2)C(c2cccs2)=N1 (stereo unspecified)	-3	23*	-28	-7	46*	-34
O=C(Nc1ccc(Cl)c(Cl)c1)Nc1cc(C(=O)NC2CC2)ccc1Cl	-1	/	-4	3	0	/
CC(/C=C1\SC(=S)N(CCCC(=O)Nc2ccc(C(=O)O)c(O)c2)C1=O)=C\c1ccccc1	86*	/	3	-14	-2	/
CCCc1nnc(NC(=O)c2c(O)c3cccc4c3n(c2=O)CC4)s1	38	/	93*	/	/	/
Cc1nc(CSc2nc3[nH]ncc3c(=O)n2-c2ccccc2)cs1	-5	0	-2	3	-3	-30
CCSc1nnc(NC(=O)C(C)(C(F)(F)F)C(F)(F)F)s1	1	-11	21	5	-2	7
CCOC(=O)c1cnn(-c2cc(Oc3ccccc3)ncn2)c1N	0	-4	52*	-6	-1	10
CC1CCCCC1NS(=O)(=O)c1ccc(S(=O)(=O)NCc2ccncc2)cc1 (stereo unspecified)	-6	-3	16	23	0	55*
Cc1cccc(NS(=O)(=O)c2cc(C(=O)N3CCc4ccccc4C3)ccc2Cl)c1C	-4	-8	3	1	-2	8
